# Measurements taken from PubChem BioAssay.
# Tested on: Neuregulin-1 EGF-like domain
# Assay: small molecules binding NRG1 EGF domain – biochemical, small-molecule microarray, 635 nm fluorescence, primary screen (AID 1081);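 also: binding of the protein to compounds printed on small-molecule microarray slides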
# Settings: higher = more signal
row,SMILES,composite z-score
1,C=CC(=C)[C@H]1Oc2ccccc2S(=O)(=O)N2CCC[C@@H]12,-0.595
2,C=C[C@@H](COC(=O)OC(C)(C)C)N(Cc1ccc(OC)cc1)S(=O)(=O)c1ccc(Br)cc1,0.8
3,COCC(=C=CC[C@@H](O)c1cccc(OCCO)c1)C[C@@H](O)c1ccccn1,1.3
4,O=C(CS)NCCCCCCNC(=O)[C@@H]1C[C@@H]2C(=O)NCC(=O)N2[C@@H]1c1cccc(OCCO)c1,1.46
5,C=C(CC1([C@@H](NP(=O)(c2ccccc2)c2ccccc2)[C@H]2C[C@@H]2CCCC)CC1)c1ccccc1,0.843
6,COC(=O)[C@@]1(Cc2ccc(F)cc2)[C@H]2c3cc(C(=O)N(C)C)n(Cc4cc(F)c(F)c(F)c4)c3C[C@H]2CN1C(=O)c1ccccc1,0.971
7,CN(C)CCCC[C@@H]1NC(=O)[C@H]2C[C@@H](C(=O)NCCCCCCN)[C@@H](c3ccc(O)cc3)N2C1=O,1.1
8,CN(C)CCCCCCNC(=O)[C@H]1C[C@H]2C(=O)N[C@@H](CCCCN)C(=O)N2[C@H]1c1cccc(OCCO)c1,1.55
9,CC(C)=CCCC(C)=CC(O)C1C=CC2C(=O)N(C)C(=O)C2N1Nc1ccccc1 (configuration not stated),1.2
10,CCS[C@H]1[C@@H](C(=O)O)[C@H](c2ccc(C)cc2)N(S(=O)(=O)c2ccc(C)cc2)[C@@H]1CC,1.36
11,CCC(CC)C(O)C1C=CC2C(=O)NC(=O)C2N1Nc1ccc(Cl)cc1Cl (configuration not stated),1.08
12,COC(=O)[C@@]1(Cc2ccc(F)cc2)[C@H]2c3cc(C(=O)N(C)C)n(Cc4ccccc4)c3C[C@H]2CN1C(=O)c1ccccc1,0.337
